Drawing on PubChem BioAssay (NCI), this text covers growth for five compounds.

“And” between values parts separate entries of the source, which are not always exact repeats. Identical values can stand only once. Compounds without any hit were thinned out: in the full panel of roughly 83,000, 20% have a hit.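 Values shown are percent growth following 48 h exposure of cells in 96-well plates to a single concentration of compound; below 10 was considered active.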 More than one record can exist for a structure, and the calls need not agree. The source made the active and inactive calls.

Common to all, as to assay: NCI-60 one-dose screen, 48 h (100 = growth as untreated, 0 = no growth, -100 = all killed)
Conditions in all cases: 10 µM unless noted

Experiment [1] concerns HCT-15 colon.
The test system of experiment [2] is HT29 colon.
Experiment [3] relates to SNB-75 CNS.
In experiment [4] the test system is SNB-19 CNS.
The subject of experiment [5] is U251 CNS.
Experiment [6] deals with PC-3 prostate.
For experiment [7], the system named is SK-MEL-5 melanoma.
Experiment [8] has as its system UACC-62 melanoma.
Experiment [9] concerns LOX IMVI melanoma.
For experiment [10], the system named is SK-MEL-28 melanoma.
The subject of experiment [11] is SK-MEL-2 melanoma.
The subject of experiment [12] is EKVX NSCLC.
The subject of experiment [13] is SN12C renal.
For experiment [14], the system named is UO-31 renal.
For experiment [15], the system named is TK-10 renal.
Experiment [16] relates to ACHN renal.
Experiment [17] deals with CAKI-1 renal.
In experiment [18] the test system is A498 renal.
The subject of experiment [19] is CCRF-CEM leukemia.
Experiment [20] has as its system MOLT-4 leukemia.

Turning to `Cc1cc(O)c(C(C)C)cc1N`, the growth in experiment [1] was 101% (inactive) and 104% (inactive); in experiment [2], 101% (inactive) and 116% (inactive); in experiment [3], 79% (inactive) and 97% (inactive); in experiment [4], 117% (inactive); in experiment [5], 104% (inactive) and 103% (inactive); in [6], 106% (inactive) and 98.4% (inactive). Moreover, the growth in [7] is 106% (inactive) and 98.9% (inactive); in [8] it was 97.5% (inactive) and 111% (inactive); in experiment [9] it was 98.1% (inactive) and 94.7% (inactive); in [10] it was 113% (inactive) and 111% (inactive); in experiment [11], 113% (inactive) and 119% (inactive); in experiment [12] it was 95% (inactive) and 104% (inactive). For the same compound, the growth in experiment [13] was 114% (inactive); in experiment [14], 78% (inactive) and 95.5% (inactive); in experiment [15] it was 123% (inactive) and 117% (inactive); in experiment [16], 93.3% (inactive) and 100% (inactive); in experiment [17] it was 107% (inactive) and 97.4% (inactive); in [18], 92.3% (inactive) and 89.7% (inactive). The growth in [19] is 105% (inactive) and 88.4% (inactive); in experiment [20], 95.2% (inactive) and 103% (inactive).

`O=C(CN1CCN(c2cc3c(cc2F)c(=O)c(C(=O)O)cn3C2CC2)CC1)Nc1ccc(Cl)cc1`: the growth in [1] is 83% (inactive) and 92.3% (inactive); in experiment [2], 57.9% (inactive) and 100% (inactive); in [3], 79.7% (inactive); in experiment [4] it was 83.1% (inactive) and 90.9% (inactive); in experiment [5], 44.2% (inactive) and 102% (inactive); in experiment [6], 80.1% (inactive) and 89.1% (inactive). The growth in experiment [7] is 71.1% (inactive) and 83.5% (inactive); in experiment [8], 63.6% (inactive) and 57.8% (inactive); in experiment [9], 61.1% (inactive) and 72.4% (inactive); in experiment [10], 87.1% (inactive) and 84% (inactive); in experiment [11], 94.8% (inactive) and 106% (inactive); in experiment [12], 93.4% (inactive) and 92.3% (inactive). In addition, the growth in [13] was 90.1% (inactive) and 90.6% (inactive); in experiment [14] it was 7.15% (active) and 16% (inactive); in experiment [15], 86.1% (inactive) and 127% (inactive); in [16] it was 53.2% (inactive) and 84.4% (inactive); in [17], 67.2% (inactive) and 77.6% (inactive); in experiment [18], 68.6% (inactive) and 45.8% (inactive). Also, the growth in experiment [19] is 77.4% (inactive) and 92.6% (inactive); in [20], 96.5% (inactive) and 92.7% (inactive).

Regarding `CN1CCN(c2ccc3nc(-c4c(N)c5c(F)cccc5[nH]c4=O)[nH]c3c2)CC1`, the growth in experiment [1] was 30.7% (inactive) and 18.7% (inactive); in experiment [2] it was 1.59% (active) and 10.3% (inactive); in experiment [3] it was 35.3% (inactive) and 28.4% (inactive); in experiment [4], 53.9% (inactive) and 61.5% (inactive); in experiment [5], 34.9% (inactive) and 33.5% (inactive); in experiment [6], 27.2% (inactive) and 38.4% (inactive). The growth in experiment [7] was 11.2% (inactive) and 36.3% (inactive); in experiment [8], 46.5% (inactive) and 41% (inactive); in experiment [9], -66.4% (active) and 16.4% (inactive); in experiment [10], -5.34% (active); in experiment [11], 45.5% (inactive); in [12], -82.3% (active) and 54.7% (inactive). Moreover, the growth in experiment [13] was 26.3% (inactive) and 27.6% (inactive); in [14], 7.59% (active) and 16% (inactive); in [15] it was 35.1% (inactive) and 45.8% (inactive); in experiment [16], 17.8% (inactive) and 18% (inactive); in experiment [17] it was 14% (inactive) and 20.4% (inactive); in experiment [18] it was 29% (inactive) and 14.6% (inactive). Further, the growth in [19] is 6.23% (active) and 10.7% (inactive); in [20], -8.41% (active) and 1.37% (active).

In the case of `CCN(CC)CCNc1ccc(C)c2sc3ccccc3c(=O)c12` (tested in a mixture with another compound), the growth in experiment [1] was 14.5% (inactive) and 14.2% (inactive); in experiment [2] it was 1.12% (active) and 10.8% (inactive); in experiment [3], 25.6% (inactive) and 51% (inactive); in [4], 41.1% (inactive) and 26.3% (inactive); in [5], 18.4% (inactive) and 15.1% (inactive); in experiment [6], 50.4% (inactive) and 35.3% (inactive). Moreover, the growth in [7] is -85.6% (active) and -91.5% (active); in [8], -68.8% (active) and -47.5% (active); in experiment [9] it was -17% (active) and -40.3% (active); in [10], -3.67% (active) and -6.09% (active); in experiment [11], 59.2% (inactive) and 86.4% (inactive); in experiment [12], 68.6% (inactive) and 86.6% (inactive). Further, the growth in [13] was 35.1% (inactive) and 36.4% (inactive); in experiment [14], -4.88% (active) and 2.67% (active); in experiment [15], 23.1% (inactive) and 50% (inactive); in experiment [16], 16.7% (inactive) and 10.4% (inactive); in experiment [17], 22.4% (inactive) and 29.9% (inactive); in experiment [18] it was 102% (inactive) and 75.7% (inactive). The growth in [19] is 55.7% (inactive) and 29.3% (inactive); in experiment [20] it was 8.98% (active) and 26.9% (inactive).

For `O=C(/C=C/c1ccccn1)c1ccccc1O`, the growth in experiment [1] was 39.4% (inactive) and 62% (inactive); in [2], 37.7% (inactive) and 29% (inactive); in [3], 75% (inactive); in experiment [4] it was 77.3% (inactive) and 81.6% (inactive); in [5], 38.3% (inactive) and 68.4% (inactive); in [6] it was 82.8% (inactive). The growth in [7] was 75.2% (inactive) and 88.1% (inactive); in [8] it was 77.5% (inactive) and 81.6% (inactive); in experiment [9], 20.4% (inactive) and 21.7% (inactive); in [10], 77.6% (inactive) and 92.6% (inactive); in experiment [11], 104% (inactive) and 100% (inactive); in experiment [12] it was 76% (inactive) and 88.1% (inactive). Also, the growth is 63.7% (inactive) and 88.1% (inactive) in experiment [13]; -17.5% (active) and 74.7% (inactive) in experiment [14]; 84.4% (inactive) and 55.3% (inactive) in [15]; 65.3% (inactive) and 74.2% (inactive) in experiment [16]; 34.8% (inactive) and 40% (inactive) in experiment [17]; 110% (inactive) in [18]. Moreover, the growth was 13.3% (inactive) in experiment [19] and 41.5% (inactive) in [20].
